Out of some 200,000 compounds screened, about 18,000 (9%) were called active. No stated cut-off is given here; in the data, active means inhibition above about 50%; inactive means the rest. For the sample, actives were picked, then their nearest neighbours and some compounds at random.
experiment: Leishmania major promastigote growth inhibition, primary screen (AID 1063); settings: Leishmania major promastigotes, resazurin fluorescence viability; at 10 µM; hits give high values;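 further: promastigotes grown with compound for 44 hours at 28 °C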

SMILES | inhibition
O=C(Nc1ccccc1)N1CCN(C(=O)Nc2ccccc2)CC1 | -5.42% (inactive)
COc1ccc(NC(=O)CN2C(=O)CSC2=O)cc1 | -6.2% (inactive)
CCOC(=O)CSC1=N/C(=C/c2ccc(-n3cncn3)cc2)C(=O)N1C(C)=O | 8.27% (inactive)
CC(C)Oc1ccc(CCc2nnc(SCC(=O)O)n2-c2ccccc2)cc1 | -8.77% (inactive)
O=C(c1cccc(C(=O)N2CCN(c3ccc(F)cc3)CC2)c1)N1CCN(c2ccc(F)cc2)CC1 | -10.6% (inactive)
COC(=O)[C@H](C)NC(=O)Nc1ccc(OC(F)(F)F)cc1 | -4.5% (inactive)
CCc1nnc(NC(=O)CSc2nc(SC)ns2)s1 | -6.1% (inactive)
CCOC(=O)C1(Cc2ccc(Cl)cc2)CCN(C(=O)C2=NNC(=O)CC2)CC1 | 0.36% (inactive)
CCCNS(=O)(=O)c1ccc2c(c1)CCCN2C(C)=O | -1.63% (inactive)
CCc1ccc(Oc2nc([N+](=O)[O-])nn2C)cc1 | 12.5% (inactive)
COc1ccc(C)cc1NC(=O)CSc1nnc(CC(=O)Nc2ccccc2F)n1C | -0.88% (inactive)
O=c1c2cc3c(=O)n(CC4CCCO4)c(=O)c3cc2c(=O)n1CC1CCCO1 (centres undefined) | -5.65% (inactive)
COc1ccc(CNC2CCCCC2)cc1 | 72.3% (active)
c1cnc(NC2C3CC4CC(C3)CC2C4)nc1 (centres undefined) | 27.5% (inactive)
OCCC1CN(Cc2ccc3nsnc3c2)CCN1C1CCCC1 (centres undefined) | 20.1% (inactive)
O=C(Nc1cc(S(=O)(=O)N2CCOCC2)ccc1Cl)c1cc(=O)c2ccccc2o1 | 31.5% (inactive)
O=C(Nc1ccc2c(c1)OCCO2)c1ccc(Cl)c(S(=O)(=O)N2CCCCC2)c1 | -0.95% (inactive)
Cc1cccc(N2CCN(C(c3ccccc3)c3nnnn3CC3CCCO3)CC2)c1C (centres undefined) | 75.9% (active)
CN(CCc1cnn(C)c1)Cc1cn(C)nc1-c1ccccc1F | -3.32% (inactive)
C/C(CC(=O)N1CCN(C=O)CC1)=N\NC(=O)c1ccc(Br)cc1 | -4.54% (inactive)
O=[N+]([O-])/C(N=Nc1ccccc1)=N\Nc1ccccc1 | 0.84% (inactive)
O=C(NCCCN1CCOCC1)c1ccc([N+](=O)[O-])cc1[N+](=O)[O-] | 57.7% (active)

SMILES | inhibition
CCOC(=O)C1=NOC(Cn2cc(C(C)=O)c(=O)[nH]c2=O)C1 (centres undefined) | 1.88% (inactive)
COC(=O)c1ccc(CSc2nc3ccccc3c(=O)n2-c2cccc(OC)c2)o1 | 46.8% (inactive)
COC(=O)c1ccc(CN2CCC(CO)(Cc3ccc(OC)cc3)CC2)cc1 | 86.4% (active)
Cc1ccc(OCCCn2c(=O)oc3ccccc32)cc1 | -3.5% (inactive)
Cc1ncoc1C(=O)N1CCCC(C(=O)c2ccc3c4c(cccc24)CC3)C1 (centres undefined) | 5.73% (inactive)
COc1ccc(NC(=O)C(Br)C(C)C)cc1 (centres undefined) | -2.81% (inactive)
COc1ccc(/C=N/NC(=O)Cn2cc(C(F)(F)F)ccc2=O)cc1 | 4.79% (inactive)
CCc1cc2c(=O)c(-c3ccc(F)cc3)c(C(F)(F)F)oc2cc1OCC(=O)O | 0.79% (inactive)
CCn1c2ccccc2c2cc(NC(=O)COC(=O)c3cc(S(=O)(=O)N4CCCCC4)ccc3Cl)ccc21 | 73.8% (active)
Cc1nc2ccc(NC(=S)N3CCC(C)CC3)cc2nc1C | -1.44% (inactive)
CC(C)c1ccc(/C=C/C(=O)NNC(=O)c2cccnc2)cc1 | -0.93% (inactive)
Cc1c(NC(=O)CSc2nnnn2-c2ccc(C(=O)O)cc2)c(=O)n(-c2ccccc2)n1C | -3% (inactive)
COc1ccc(C2CC(c3ccccc3)=NN2C(=O)CSc2nccc(=O)[nH]2)cc1 (centres undefined) | -0.2% (inactive)
CCNc1ccc(C(=O)OCC(=O)N2c3ccccc3NC(=O)C2(C)C)cc1[N+](=O)[O-] | 54.4% (active)
C=CCC1(CC=C)CCCN1C(=O)CC1C(=O)NCCN1Cc1ccccc1OC (centres undefined) | 2.2% (inactive)
CCCOC(=O)c1c(NC(=O)c2cnn3c2NC(c2ccccc2)CC3C(F)(F)F)sc2c1CCCC2 (centres undefined) | 4.09% (inactive)
CCOC(=O)c1ccc(NC(=S)N2CCCC2)cc1 | 1.46% (inactive)
COC(=O)C1C(=O)NCC1c1ccc(C)cc1 (centres undefined) | 6.72% (inactive)
Cc1nc2ccccc2c2oc(C(=O)NCCCN3CCC(C)CC3)cc12 | 24% (inactive)
CCOC(=O)C(=CNc1cccc(C)n1)C(=O)OCC | -3.94% (inactive)
CC(=O)N1c2ccccc2N(Cc2ccc([N+](=O)[O-])cc2)C(=O)C1(C)C | 51.9% (active)
Cc1cc(/C=N/NC(N)=O)c(C)n1C1CCCCC1 | 2.71% (inactive)

SMILES | inhibition
O=C(C1CCCN1S(=O)(=O)c1ccc(Br)cc1)N1CCOCC1 (centres undefined) | 1.18% (inactive)
CCCOc1ccc(C(=O)C(CCC(CNCC)C(=O)c2ccc(OCCC)cc2)CNCC)cc1 (centres undefined) | 100% (active)
COc1cc2c(cc1O)C(SC)=NC(C)(C)C2 | 77.2% (active)
COc1cc([N+](=O)[O-])ccc1NC(=S)N1CCN(c2ccccn2)CC1 | -4.39% (inactive)
C[C@H](NC(=O)c1ccccc1Cl)C(=O)OCCOc1cccc(Cl)c1 | -6.25% (inactive)
Cc1c(Cl)c([N+](=O)[O-])nn1Cc1ccc(C(=O)N/N=C\c2cc(Cl)ccc2O)o1 | 100% (active)
CC(C)(C)N(CC#CCC(O)(c1ccccc1)C1CCCC1)CCO (centres undefined) | 3.46% (inactive)
O=C(Cc1ccc(S(=O)(=O)N2CCOCC2)s1)NCCC(c1ccccc1)c1ccccc1 | 98.1% (active)
Cc1ccc(NC(=O)CN2CCC3(O)CCCCC3C2c2ccc3c(c2)OCO3)c(C)c1 (centres undefined) | 89.1% (active)
CCOC(=O)C1(Cc2cccc(OC)c2)CCN(Cc2csc(C(C)=O)c2)CC1 | 92.9% (active)
CC(=O)NC1CC2CCCC(C1)N2CC(=O)Nc1ccccc1 (centres undefined) | -0.85% (inactive)
OCCC#Cc1ccc(CN2CCN(Cc3ccsc3)C(CCO)C2)cc1 (centres undefined) | -0.59% (inactive)
CCCCn1c(=O)c(C(C)=O)c(O)c2ccccc21 | -2.04% (inactive)
Cc1ccc(-c2csc(NC(=O)c3cccs3)n2)cc1 | 3.66% (inactive)
CN(C)c1ccc2c(=O)[nH][nH]c(=O)c2c1 | -5.2% (inactive)
COc1ccc(-c2[nH]ncc2CN(C)Cc2cccnc2)c(F)c1 | 5.13% (inactive)
CN(C)c1ccc(NC(=O)CSc2n[nH]c(-c3ccco3)n2)cc1 | 47% (inactive)
COc1cc(NS(=O)(=O)c2ccccc2)ccc1-n1nc(C)cc1C | -5.46% (inactive)
CCSC1=NCCN1S(=O)(=O)c1ccc(F)cc1 | -0.73% (inactive)
O=C(/C=C/c1ccc([N+](=O)[O-])cc1)NCCSCc1ccco1 | 62.9% (active)

Reference: PubChem BioAssay AID1063 (University of Pittsburgh Molecular Library Screening Center, 2008)
